Reference: publication PMC4552634, “A New Set of Chemical Starting Points with Plasmodium falciparum Transmission-Blocking Potential for Antimalarial Drug Discovery” (PLoS ONE, 2015)
Screen size: about 13,000 compounds; about 3,200 (25%) showed an effect of 50% or more. Some of the results follow.

The compounds below were run on P. falciparum stage V gametocytes. Conditions: 48 h, 5 µM; inhibitor.
Design: BacTiter-Glo ATP luminescence viability of purified stage V gametocytes in 384-well plates, per cent inhibition versus DMSO
For Oc1cccc(Nc2ccnc3cc(-c4nccs4)ccc23)c1 [TCMDC-138297], the “% Inhibition” value was -47.13%.
N#Cc1ccc(CN2CCC(Oc3ccc(NC(=O)c4cccs4)cc3Cl)CC2)cc1 [TCMDC-133955] was tested, and the “% Inhibition” value was 10.06%.
In the case of COc1ccc(CNCc2ccsc2)cc1-c1ccc(S(=O)(=O)NCCN2CCCC2)c(C)c1 [TCMDC-132225], the “% Inhibition” value is reported as 105.9%.
With CC(C)c1ccc(CN2CCC(NC(=O)c3ccc(-c4cccc(F)c4)s3)CC2)cc1 [TCMDC-134346] the “% Inhibition” value was -27.58%.
COc1ccc2ncc(F)c(CCN3CCC(NCc4cnc5c(c4)NC(=O)CS5)CC3)c2c1 [TCMDC-134490] was tested, and the “% Inhibition” value was 87.27%.
For Nc1cc2c(C3CCN(CC4CCN(C(=O)/C=C/c5ccc(Cl)c(Cl)c5)CC4)CC3)c[nH]c2cn1 [TCMDC-140133], the “% Inhibition” value was 101.5%.
In the case of Cc1cc(-c2cccc(CNC3CCN(C)CC3)c2)ccc1S(=O)(=O)NCCc1ccccn1 [TCMDC-132381], the “% Inhibition” value is reported as 33.36%.
In the case of Cc1c(Cl)cccc1S(=O)(=O)N1CCCCC(c2ccc(C(F)(F)F)cc2)=N1 [TCMDC-134534], the “% Inhibition” value is reported as -14.43%.
With Cc1ccc2c(NC(=O)Nc3ccc(N(C)C)cc3)cc(C)nc2c1 [TCMDC-140144] the “% Inhibition” value was -85.96%.
In the case of COc1ccc2nccc([C@@H](O)CN3CCC(NCc4nc5c(F)cc(F)cc5[nH]4)CC3)c2c1 [TCMDC-140664], the “% Inhibition” value is reported as -52.05%.
For CCCCNC[C@@H](O)[C@H](Cc1ccccc1)NC(=O)c1cc2c3c(c1)c(CC)cn3CCS(=O)(=O)N2C [TCMDC-135802], the “% Inhibition” value was 53.96%.
CC(C)CCCC(C)(C)NC[C@@H](O)[C@H](Cc1ccccc1)NC(=O)c1cc(NC(C)C)cc(N2CCCCS2(=O)=O)c1F [TCMDC-135540] was tested, and the “% Inhibition” value was 50.35%.
In the case of COc1ccc2nccc([C@@H](O)CN3CCC(NC(=O)c4ccc(Cl)c(Cl)c4)CC3)c2c1 [TCMDC-141036], the “% Inhibition” value is reported as -20.77%.
For O=C(c1cccc(Br)c1)N1CCN(c2ccc([N+](=O)[O-])c(NC3CC3)c2)CC1 [TCMDC-123536], the “% Inhibition” value was 60.19%.
COc1ccc2nccc([C@@H](O)CN3CCC(NCc4ccc5scnc5c4)CC3)c2c1 [TCMDC-141081] was tested, and the “% Inhibition” value was 9.68%.
In the case of NC(N)=NN=Cc1c2ccccc2c(Cl)c2ccc(Cl)cc12 [TCMDC-137911], the “% Inhibition” value is reported as 98.76%.
For Cc1csc(-c2nonc2NC(=O)COc2ccccc2C(C)C)n1 [TCMDC-125014], the “% Inhibition” value was -9.384%.
COc1cc2c(cc1N1CCN(C)CC1)N(C(=O)Nc1ccc(-c3ccncc3)c(Cl)c1Cl)CC2 [TCMDC-139163] was tested, and the “% Inhibition” value was -33.93%.
With CCc1nc(N)nc(N)c1-c1ccc2c(c1)CCCC2 [TCMDC-137366] the “% Inhibition” value was 1.403%.
With COc1ccc(Br)cc1/C=C/C(=O)Nc1ccc2c(c1)CCCN(C)C2 [TCMDC-133717] the “% Inhibition” value was 27.94%.
In the case of CC(C)N(Cc1cnc(N)c(C#N)n1)c1ccc(Cl)c(Cl)c1 [TCMDC-137676], the “% Inhibition” value is reported as 6.722%.
In the case of O=C(Nc1cc(Cl)cc(Cl)c1)Nc1ccnc2ccccc12 [TCMDC-139375], the “% Inhibition” value is reported as 74.86%.
With CC1(CCc2ccccc2)N=C(N)N=C(N)C1c1ccc(Cl)c(Cl)c1 (stereo not drawn) [TCMDC-136376] the “% Inhibition” value was 33.71%.
In the case of Cc1ccc(S(=O)(=O)NC2=NC(C)(C)N(OCc3ccc(Cl)c(Cl)c3)C(N)=N2)cc1 [TCMDC-131711], the “% Inhibition” value is reported as 22.12%.
For COc1ccc(Nc2nccc(-c3ccc(NC(=O)c4cc5cc(F)ccc5[nH]4)cc3)n2)cc1 [TCMDC-133306], the “% Inhibition” value was 23.43%.
In the case of C=CCc1cccc(OC)c1OCCCON1C(N)=NC(N)=NC1(C)C [TCMDC-131337], the “% Inhibition” value is reported as -10.44%.
In the case of CCOc1ccc(-c2nonc2NC(=O)c2ccco2)cc1OCC [TCMDC-125197], the “% Inhibition” value is reported as 3.347%.
In the case of O=C(/C=C/c1ccc(Cl)cc1Cl)NC1CCC(CN2CCC(c3c[nH]c4ccccc34)CC2)CC1 (stereo not drawn) [TCMDC-139704], the “% Inhibition” value is reported as -6.512%.
COc1ccc(N2CCN(CCCNC(=O)c3ccc(NC(=O)c4cc(Cl)cc(Cl)c4)cc3)CC2)c(OC)c1 [TCMDC-138244] was tested, and the “% Inhibition” value was -9.881%.
For O=C(N[C@H]1CCN(CCc2ccc(O[C@H]3CCNC3)c(Br)c2)C1)c1ccc(Cl)c(Cl)c1 [TCMDC-141069], the “% Inhibition” value was 53.75%.
With CC(C)CNC(=O)c1cncc(-c2ccc(CN(C)C3CCN(C)CC3)cc2)c1 [TCMDC-134235] the “% Inhibition” value was 31.51%.
In the case of COc1ccc(CNC2CCN(C)CC2)cc1-c1ccc(S(=O)(=O)NCC2CCCO2)s1 (stereo not drawn) [TCMDC-132478], the “% Inhibition” value is reported as 30.18%.
Cc1cccc2[nH]c(-c3cccc(-c4ccc(NC(=O)c5cccc(C(N)=O)c5)cc4)c3)nc12 [TCMDC-132201] was tested, and the “% Inhibition” value was 3.68%.
Nc1ccc(-c2cnc3[nH]cc(-c4ccc(C(=O)O)cc4)c3c2)cn1 [TCMDC-136383] was tested, and the “% Inhibition” value was 1.916%.
For Cc1noc(C)c1-c1cccc(CNCc2ccc(-c3ccc(-c4nc5cc(F)ccc5[nH]4)s3)cc2)c1.O=C(O)C(F)(F)F [TCMDC-133054], the “% Inhibition” value was 12.51%.
With O=C(Cc1cccc(Cl)c1)Nc1cccc(-c2c[nH]c3nc(Nc4cccc(O)c4)ncc23)c1 [TCMDC-134681] the “% Inhibition” value was -6.738%.
Cc1cc(O)c(-c2cc(C(=O)Nc3cccnc3)[nH]n2)cc1C [TCMDC-124307] was tested, and the “% Inhibition” value was 6.508%.
With COc1ccc(NC(=O)C2CCN(CCCCCNC(=O)/C=C/c3ccc(Cl)c(Cl)c3)CC2)cc1 [TCMDC-136128] the “% Inhibition” value was 80.86%.
In the case of CC(C)c1ccc(NC(=O)c2ccc(C(=O)NC3CCN(CC4CCCCC4)CC3)cc2)cc1 [TCMDC-136750], the “% Inhibition” value is reported as -11.44%.
In the case of CCc1ccc2nc(-c3ccc(F)cc3)nc(SCC(=O)Nc3sc(C)c(C)c3C#N)c2c1 [TCMDC-125430], the “% Inhibition” value is reported as 16.25%.
Nc1ncc(-c2ccc(F)cc2)c2ccc(-c3cccc(F)c3)cc12 [TCMDC-134502] was tested, and the “% Inhibition” value was -15.75%.
In the case of COc1ccc(NCc2cccc(-c3cccc(CNCCc4ccccc4)c3)c2)cc1 [TCMDC-140485], the “% Inhibition” value is reported as -4.016%.
OCCN1CCN(Cc2cccc(-c3ccc(-c4nc5ccc(C(F)(F)F)cc5[nH]4)cc3)c2)CC1 [TCMDC-133031] was tested, and the “% Inhibition” value was 3.481%.
For NC(N)=NC(=O)Nc1cc(Cl)c(F)c(Cl)c1 [TCMDC-137512], the “% Inhibition” value was -14.8%.
For CS(=O)(=O)c1ccc(CNCc2cccc(-c3cccc(-c4nc5cc(C(F)(F)F)ccc5[nH]4)c3)c2)cc1.O=C(O)C(F)(F)F [TCMDC-132899], the “% Inhibition” value was -4.854%.
With COc1ccc(-c2cccc(NC(=O)c3cccc(Cl)c3)c2)cc1CN1CCN(C)CC1 [TCMDC-132617] the “% Inhibition” value was 28.66%.
Cc1c(CN2CCCCC2)cccc1OCCCNc1nc(NCCc2ccc(O)cc2)nc(N2CCNCC2)n1 [TCMDC-134046] was tested, and the “% Inhibition” value was 87.79%.
CCc1c(CCNC/C=C/C=C/CNCCc2ccc(OC)c(OC)c2CC)ccc(OC)c1OC [TCMDC-132061] was tested, and the “% Inhibition” value was 102.8%.
O=S(=O)(Nc1ccc2nccc(N3CCNCC3)c2c1)c1ccc2oc3ccccc3c2c1 [TCMDC-139406] was tested, and the “% Inhibition” value was -1.818%.
With NC(=O)c1cnc2cc(-c3ccncc3)cc(Nc3ccc(NC(=O)C4CCCCC4)cc3)c2c1 [TCMDC-135182] the “% Inhibition” value was -67.69%.
CCOC(=O)c1ccc(NC(=O)Nc2ccc(Cn3ncc(N4CCCNCC4)c(Cl)c3=O)cc2)cc1 [TCMDC-133330] was tested, and the “% Inhibition” value was -19%.
In the case of COc1ccc2ncc(C)c(CCN3CCC(NCc4ccc5c(n4)NC(=O)CS5)CC3)c2c1 [TCMDC-134648], the “% Inhibition” value is reported as 44.1%.
With CN(C)Cc1ccc(CN2CCN(CCOc3ccc(-c4ccc(Cl)cc4)cc3)CC2)o1 [TCMDC-138673] the “% Inhibition” value was 36.52%.
In the case of CN(C)S(=O)(=O)n1ncc2c3c(N)nc(N)nc3ccc21 [TCMDC-131933], the “% Inhibition” value is reported as 29.56%.
For Cc1cccc2nc(-c3ccc(-c4ccc(C(=O)NCCc5cn(C)cn5)cc4)s3)[nH]c12 [TCMDC-132499], the “% Inhibition” value was -4.132%.
In the case of CCCCC1(NC(=O)[C@H](CC(C)C)Nc2ccc(C#N)c3ccccc23)CCCCC1 [TCMDC-136624], the “% Inhibition” value is reported as -52.31%.
For FC(F)(F)c1ccc2nc(-c3ccc(-c4cccc(CN5CCN(CCN6CCOCC6)CC5)c4)cc3)[nH]c2c1 [TCMDC-133943], the “% Inhibition” value was -11.41%.
In the case of Cc1ccc(NC(=O)c2ccc(CN3CCCN(CC4CCCCC4)CC3)cc2)cc1F [TCMDC-136393], the “% Inhibition” value is reported as -36.95%.
In the case of CN1Cc2cc(NC(=O)/C=C/c3ccccc3Cl)ccc2C(C)(C)C1 [TCMDC-139315], the “% Inhibition” value is reported as 78.19%.
With CCOc1ccc(CCCON2C(N)=NC(N)=NC2(C)C)cc1 [TCMDC-131754] the “% Inhibition” value was 18.76%.
With COc1ccc2nccc(NN=Cc3cccc(C)n3)c2c1 [TCMDC-142034] the “% Inhibition” value was -10.1%.
In the case of C=CCC(CC=C)N1C(=O)C(c2ccccc2)(c2ccccc2)N=C1N [TCMDC-136807], the “% Inhibition” value is reported as 5.028%.
For COc1cccc(NC(=O)c2ccc(NCCCN3CC(C)CC(C)C3)c([N+](=O)[O-])c2)c1 (stereo not drawn) [TCMDC-125689], the “% Inhibition” value was 53.82%.
